# The supplement of paper PMC8728848
# The sample as a whole holds a higher share of the strongest signals than the screen did.
# B1: SIGNR8 (Mus musculus) (protein)
# chain: MAGEPEFHQSKNHEEEVTSGEQGFAEHDPEGLICSSKSLQGHLTQVPWLLLLLISLGLFLLMLATLVQVSRIRAYSQGQTQDQQGSSSLDKVAVPREQTHSGLEQIQQIQQQLTQFNASLAGLCRPCPWDWELFQGSCYLFSRTLGSWETSASSCEDLGAHLVIVNSVSEQRFMKYWNVRKNQRSWIGLSDHIHEGSWQWVDGSALKFSFWKEGEPNNDGDEDCVELFMDDWNDNKCTEQNFWVCEQPSAPCPHH
# B2: SLR2P2A3 (Tachypleus tridentatus), TAL2_TACTR (protein)
# chain: MEKGTPPTHDSDNWMGRAKKIGNGGWNQFQFLFFDPNGYLYAVSKDKLYKASPPQSDTDNWIARATEIGSGGWSGSKFLFFHPNGYLYAVHGQRLYKALPPVSNQD
# Tests used:
# Test in all cases: glycan array binding signal (z-score within array); higher = stronger binding
# Conditions in all cases: glycan notation: IUPAC condensed, linker removed
# [1] = molecular target: Fuc(a1-2)[Gal(a1-3)]Gal
# Outline: (§1)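 From the Consortium for Functional Glycomics database, 3228 arrays were curated, keeping only those whose protein sequence was available. Binding is given as a within-array Z-score averaged across arrays sharing a protein sequence and across linkers. Negative Z-scores can be read as non-binding.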
# [2] = molecular target: Fuc(a1-2)[Gal(a1-4)]Gal(b1-4)GlcNAc
# Outline: as §1
# [3] = molecular target: Fuc(a1-2)[GalNAc(a1-3)]Gal(b1-4)[Fuc(a1-3)]GlcNAc
# Outline: as §1
# [4] = molecular target: Fuc(a1-3)[Gal(b1-4)]GlcNAc(b1-4)Gal(b1-4)[Fuc(a1-3)]GlcNAc
# Outline: as §1
# [5] = molecular target: Fuc(a1-3)[GalNAc(b1-4)]GlcNAc
# Outline: as §1
# [6] = molecular target: Gal(a1-3)Gal
# Outline: as §1
# [7] = molecular target: Gal(a1-3)Gal(b1-4)GlcNAc
# Outline: as §1
# [8] = molecular target: Gal(a1-3)[Gal(a1-4)]Gal(b1-4)GlcNAc
# Outline: as §1
# [9] = molecular target: Gal(b1-3)Gal
# Outline: as §1
# [10] = molecular target: Gal(b1-3)GalNAc(b1-4)[Neu5Ac(a2-3)]Gal(b1-4)Glc
# Outline: as §1
# [11] = molecular target: Gal(b1-3)GlcNAc(b1-3)Gal(b1-4)Glc
# Outline: as §1
# [12] = molecular target: Gal(b1-3)[Neu5Ac(b2-6)]GalNAc
# Outline: as §1
# [13] = molecular target: Gal(b1-4)GlcNAc(b1-3)Gal(b1-4)GlcNAc(b1-3)Gal(b1-4)GlcNAc
# Outline: as §1
# [14] = molecular target: Gal(b1-4)GlcNAc(b1-6)[Gal(b1-3)]GalNAc
# Outline: as §1
# [15] = molecular target: GalNAc(a1-3)Gal
# Outline: as §1
# [16] = molecular target: GlcNAc(b1-3)Gal(b1-4)GlcNAc
# Outline: as §1
# [17] = molecular target: Man(a1-3)[Man(a1-6)]Man
# Outline: as §1
# [18] = molecular target: Neu5Ac(a2-3)Gal(b1-3)[Fuc(a1-4)]GlcNAc(b1-3)Gal(b1-4)[Fuc(a1-3)]GlcNAc
# Outline: as §1
# [19] = molecular target: Neu5Ac(a2-3)[GalNAc(b1-4)]Gal(b1-4)Glc
# Outline: as §1
# [20] = molecular target: Neu5Ac(a2-3)[GalNAc(b1-4)]Gal(b1-4)GlcNAc
# Outline: as §1
# [21] = molecular target: Neu5Ac(a2-6)Gal(b1-4)Glc
# Outline: as §1
# [22] = molecular target: Fuc(a1-2)[Gal(a1-3)]Gal(b1-4)Glc
# Outline: as §1
# [23] = molecular target: Fuc(a1-2)[GalNAc(a1-4)]Gal(b1-4)GlcNAc
# Outline: as §1
# [24] = molecular target: Fuc(a1-4)GlcNAc
# Outline: as §1
# [25] = molecular target: Gal(b1-3)GlcNAc(b1-3)Gal(b1-3)GlcNAc
# Outline: as §1
# [26] = molecular target: Gal3S(b1-4)GlcNAc6S
# Outline: as §1
# [27] = molecular target: GlcA(b1-3)GlcNAc
# Outline: as §1
# [28] = molecular target: GlcNAc(a1-3)Gal(b1-4)GlcNAc
# Outline: as §1
# [29] = molecular target: GlcNAc(a1-6)Gal(b1-4)GlcNAc
# Outline: as §1
# [30] = molecular target: GlcNAc(b1-3)Gal(b1-4)Glc
# Outline: as §1
# [31] = molecular target: Neu5Ac(a2-6)GalNAc
# Outline: as §1
# [32] = molecular target: Neu5Ac(a2-8)Neu5Ac(a2-3)[GalNAc(b1-4)]Gal(b1-4)Glc
# Outline: as §1
# [33] = molecular target: Neu5Gc(a2-3)Gal(b1-4)Glc
# Outline: as §1
# [34] = molecular target: Neu5Gc(a2-3)Gal(b1-4)GlcNAc
# Outline: as §1
# [35] = molecular target: Neu5Gc(a2-6)GalNAc
# Outline: as §1
Binder,glycan array binding signal (z-score) [1],glycan array binding signal (z-score) [2],glycan array binding signal (z-score) [3],glycan array binding signal (z-score) [4],glycan array binding signal (z-score) [5],glycan array binding signal (z-score) [6],glycan array binding signal (z-score) [7],glycan array binding signal (z-score) [8],glycan array binding signal (z-score) [9],glycan array binding signal (z-score) [10],glycan array binding signal (z-score) [11],glycan array binding signal (z-score) [12],glycan array binding signal (z-score) [13],glycan array binding signal (z-score) [14],glycan array binding signal (z-score) [15],glycan array binding signal (z-score) [16],glycan array binding signal (z-score) [17],glycan array binding signal (z-score) [18],glycan array binding signal (z-score) [19],glycan array binding signal (z-score) [20],glycan array binding signal (z-score) [21],glycan array binding signal (z-score) [22],glycan array binding signal (z-score) [23],glycan array binding signal (z-score) [24],glycan array binding signal (z-score) [25],glycan array binding signal (z-score) [26],glycan array binding signal (z-score) [27],glycan array binding signal (z-score) [28],glycan array binding signal (z-score) [29],glycan array binding signal (z-score) [30],glycan array binding signal (z-score) [31],glycan array binding signal (z-score) [32],glycan array binding signal (z-score) [33],glycan array binding signal (z-score) [34],glycan array binding signal (z-score) [35]
B1,2.32,3.32,-0.386,-0.385,-0.369,2.62,3.18,4.59,4.35,-0.329,-0.386,-0.394,1.7,2.18,-0.329,-0.398,-0.373,-0.393,-0.4,-0.4,-0.394,,,,,,,,,,,,,,
B2,-0.054,-0.148,,,,-0.317,,,,,,,,,6.13,,,,,,,-0.191,7.28,-0.416,-0.344,-0.09,0.168,5.44,6.84,5.09,-0.16,-0.279,-0.253,-0.059,-0.125
